In the library only some 19% were active in any assay of this set; here they are far more common.
Pf growth 48h: inhibits P. falciparum growth in the first generation, 48 h; AID 504832; Potency, µM (series often up to 28.7 µM), for inactives: at the top dose activity change, negative = inhibition, hits mostly inhibitors; P. falciparum luciferase growth in erythrocytes, 48 h; actives 5.9% (n = 310,000); further: potency means the concentration at half of the fitted maximal effect; on the % scale 0 is the no-effect control and ±100 the full control effect
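Cell-based growth assay: transgenic P. falciparum expressing firefly luciferase, cultured in red cells within RPMI 1640 containing 0.5% w/v Albumax, 24 mM bicarbonate and gentamycin. A drop in luciferase activity indicates inhibition.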
Pf growth 96h: P. falciparum growth inhibition at 96 hour, primary screen for plastid delayed-death inhibitors. Potency, µM (top dose mostly 28.7 µM), for inactives: at the highest dose activity change, negative = inhibition, hits mostly inhibitors. AID 504834. actives 6.9% (n = 320,000). P. falciparum luciferase reporter growth, 96 h; further: potency means the concentration at half of the fitted maximal effect; on the % scale 0 is the no-effect control and ±100 the full control effect
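Infected RBCs, 2% Hct / 0.05% parasitemia final; luciferase-reporter P. falciparum; cpd 96 h, 37 C, 5% CO2; luciferase detection reagent; luminescence.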
SARS PLpro yeast: SARS-CoV PLP inhibition in yeast; S. cerevisiae expressing SARS-CoV PLpro, growth rescue; Potency, µM (series often up to 32.9 µM), without a hit: top-dose activity, positive = growth rescue, usual class: activators; actives 0.19% (n = 330,000); calls by dose curve; further: potency means the concentration at half of the fitted maximal effect; 0% is about no effect; nearly all actives have a fitted effect of over 55% in size
Shiga toxin inh: Shiga toxin inhibition. Vero cells, Shiga toxin protein synthesis inhibition reporter. inhibition, % at 38.7 µM. actives 9.2% (n = 290,000). AID 2315; in the data active means inhibition mostly above about 28%, no sharp cut-off; inactive means mostly below about 43%; further: 0% is about no effect
CHX counter: counter-screen hit for Shiga toxin inhibitors, cycloheximide; cell reporter, cycloheximide protein synthesis inhibition counterscreen; max response, %; actives 12% (n = 300,000); in the data active means max response mostly above about 13%, no sharp cut-off; inactive means mostly below about 14%; further: read at 38.3 µM for the half of the compounds with a filed dose; 0% is about no effect
AMA1 RON2 block: inhibitors of Plasmodium falciparum AMA1-RON2 interaction. actives 0.2% (n = 360,000). Potency, µM (titrated, usually from 58.2 µM), without a hit: top-dose activity change, negative = inhibition, most hits filed as inhibitors. AlphaScreen AMA1-biotinylated RON2 peptide binding;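 further: potency means the concentration at half of the fitted maximal effect; 0% = vehicle wells and -100% = peptide control; nearly all actives have a fitted effect of over 45% in size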
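AMA1 (3D7) with his tag at 25 nM final met compounds first, then biotinylated RON2 peptide at 25 nM; detection used donor plus acceptor beads, 10 µg/mL apiece, read by AlphaScreen after 30 min at room temperature.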
* marks the source's active call; other numbers are inactive results; ? = inconclusive; nt = no result shown; [ ] = remark or other dose. Unless noted, the call rests on the fitted dose curve; in most records, active means well fitted curve in the direction sought with a large enough effect; inconclusive means small, poorly fitted or top-dose-only effect, or another doubt; inactive means no such curve, though single readings can be large; an effect the other way counts as inactive or inconclusive.

SMILES | Pf growth 48h | Pf growth 96h | SARS PLpro yeast | Shiga toxin inh | CHX counter | AMA1 RON2 block
CC1(C)CSC(=NCc2ccccc2)N1C(=O)c1cccc([N+](=O)[O-])c1 | 6.5% | 4.5% | 16.8% | -14.1 | 6.0 | -28.1%
Nc1nonc1OCCCCOc1nonc1N | 0.6% | ? | -0.7% | 2.4 | -1.4 | -13.5%
CCOC(=O)c1ccc(N2C(=O)C3CCCN3C2=S)cc1 (stereo not drawn) | ? | ? | 1.5% | nt | nt | 35.5µM*
CC(C)CNC(=O)c1c(N)n(Cc2ccc3c(c2)OCO3)c2nc3ccccc3nc12 | 6.57µM* | nt | -12.1% | -7.6 | -7.1 | 31.2%
C=CCSc1nnc(-c2cccnc2)o1 | 42.4% | 8.4% | -0.8% | 22.0* | 15.0* | 2.4%
CCn1c(SCc2cc(=O)[nH]c3ccccc23)nnc1C1CC1 | 11.9% | -14.6% | -22.1% | -8.3 | -0.6 | -14.4%
CCc1ccc(NC(=O)CC2C(=O)N(c3ccc(C)cc3)C(=O)N2CCc2ccncc2)cc1 (stereo not drawn) | 14.7µM* | -4.4% | 1.5% | -4.3 | -4.9 | 2.3%
Cc1c(C(N)=O)sc2nc(-c3ccccc3)cn12 | 97.5% | 10.4µM* | 3.2% | 86.7* | 36.4* | -1.2%
CCO[C@H]1OC(C(N)=O)=C[C@@H](C2CC2)[C@@H]1CCCO | nt | nt | nt | nt | nt | -3.1%
CCn1c(=S)ccc2ccc(OC)cc21 | 12.0% | 30.0% | 1.2% | -4.2 | -3.6 | -14.2%
CCOC(=O)C1CCCN(C2=C(NS(=O)(=O)c3ccc(Br)cc3)C(=O)c3ccccc3C2=O)C1 (stereo not drawn) | 5.22µM* | 2.94µM* | ? | 10.0 | 14.1 | 12.6µM*
CCN(CC)CCCOC(=O)c1ccc(OC)cc1O | 6.4% | 79.2% | 0.0% | 17.6 | -1.4 | 0.9%
CC(C)(C)NC(=O)CN(C(=O)c1snc(C(=O)NC2CCCCC2)c1N)c1ccccc1F | 11.7µM* | 6.1% | -4.4% | 16.9 | -2.4 | 6.7%
CCc1cccc(CC)c1NC(=O)c1cccc(S(=O)(=O)N2CCN(C)CC2)c1 | 2.9% | -21.7% | -1.4% | -16.4 | -1.6 | -4.7%
CCOC(=O)N1CCN(c2ccc(S(=O)(=O)N3CCC(C)CC3)cc2[N+](=O)[O-])CC1 | 10.4µM* | 9.28µM* | 1.2% | nt | nt | -5.5%
O=C(/C=C/c1cccc([N+](=O)[O-])c1)OCC(=O)N1CCCCC1 | nt | nt | nt | nt | nt | -5.2%
O=C(c1ccc(F)cc1Cl)N1CCC2(CC1)OCCO2 | 12.9% | 0.0% | 2.9% | -6.2 | -2.6 | 0.0%
Fc1cnc(N2CCN(c3ccccc3)CC2)nc1N1CCN(c2ccccc2)CC1 | 13.1µM* | 0.5% | -9.3% | 16.2 | 3.3 | -13.9%
CC(=O)c1ccc(OCC(=O)Nc2nnc(C3CC3)s2)cc1 | nt | nt | nt | nt | nt | -0.1%
O=C(NCc1ccncc1)[C@@H]1CCCN1C(=O)[C@@H]1CCCN1C(=O)c1cccc2ccccc12 | nt | nt | nt | nt | nt | -12.4%
O=C(CCN1CCCCCC1)Nc1cccc(Cl)c1 | 8.9% | 2.08µM* | -5.2% | 19.7 | -2.7 | -2.5%
O=C(O)c1ccccc1-c1ccccc1C(=O)Nc1ccc2c(c1)CCC2 | 0.1% | ? | -1.3% | nt | 2.0 | 2.0%
Nc1nonc1OCCc1ccccc1 | 48.3% | 50.5% | -3.2% | 35.5 | 11.6* | 0.1%
O=C(COC(=O)c1cccnc1Cl)c1ccc2c(c1)OCCO2 | 39.2% | -22.1% | 3.6% | 87.7* | 34.8* | -10.6%
CN(c1cccc(NC(=O)CN(c2ccc(Cl)c(Cl)c2)S(=O)(=O)c2ccccc2)c1)S(C)(=O)=O | ? | ? | 22.0% | -3.2 | -2.5 | 2.5%
SMILES | Pf growth 48h | Pf growth 96h | SARS PLpro yeast | Shiga toxin inh | CHX counter | AMA1 RON2 block
Clc1ccc([C@H](Cn2ccnc2)OCc2c(Cl)cccc2Cl)c(Cl)c1 | 6.42µM* | 2.03µM* | nt | nt | nt | nt
C=CCSc1cc(C)nc2c(-c3ccccc3)cnn12 | 286.2% | -45.8% | -2.2% | 80.4* | 62.5* | 80.9%
NS(=O)(=O)c1ccc(NC(=O)c2ccc3c(c2)CCCC3)cc1 | 26.8% | 40.2% | -3.5% | 44.8 | 48.0* | 20.4%
COc1cc(NC(=O)c2ccc(-c3ccc(F)c(F)c3)c3ccoc23)cc(OC)c1OC | nt | nt | nt | nt | nt | 5.8%
COc1cccc(-n2cnc3sc(-c4ccccc4)cc3c2=O)c1 | nt | nt | nt | nt | nt | -1.4%
c1ccc(Oc2c3ccccc3nc3ccccc23)cc1 | 7.38µM* | ? | -2.5% | -13.0 | -4.0 | 0.0%
CCCCCCCC/C=C\CCCCCCCC(=O)NCCO | 2.94µM* | 2.62µM* | nt | nt | nt | 7.8%
CCOc1ccc(-c2noc(CCCC(=O)NC3CCCCC3)n2)cc1OC | ? | 21.3% | 2.1% | -8.7 | -5.5 | 7.5%
N#Cc1ccc(NN=Nc2ccccc2C#N)cc1 | nt | nt | nt | nt | nt | -1.0%
CC(C)c1cc(CNC(=O)CCc2nnc(CCCc3ccccc3)o2)on1 | -12.9% | 17.5% | 0.8% | 57.5* | 30.4* | -8.9%
Cc1ccc(C(=O)CCCn2nnc(-c3cccnc3)n2)cc1C | 6.5% | ? | -8.9% | -10.2 | -1.8 | 36.0%
Cc1ccc2c(c1)C1CN(C)CCC1N2C(=O)CCCN1C(=O)c2cccc3cccc(c23)C1=O (stereo not drawn) | 1.85µM* | 3.7µM* | -1.3% | 13.6 | 4.2 | 7.5%
O=C(N[C@@H](Cc1ccccc1)C(=O)NCc1ccc(F)cc1)C1CCNCC1 | 16.7% | 15.5% | -1.5% | -6.3 | 1.1 | -1.5%
CCc1cc(CNC(=O)CCc2nnc(Cc3cccc(C)c3)o2)on1 | 40.5% | 27.9% | 0.3% | 70.8* | 7.6 | -2.0%
CCOc1ccc(OCCNC(=O)c2cc(C3CC3)nc3c2cnn3C(C)C)cc1 | 10.4µM* | ? | -3.1% | nt | nt | -25.2%
CC(C)OC(=O)c1c(NC(=O)c2ccco2)sc2c1CCCCC2 | nt | 20.0% | 11.8% | -3.3 | 13.0 | 54.9%
COc1ccc(-c2c(C(F)(F)F)oc3c(CN4CCN(C)CC4)c(O)ccc3c2=O)cc1 | 3.29µM* | ? | 2.1% | 1.9 | -1.6 | -19.1%
COc1cccc(CNC(=O)CCSCc2ccccc2F)c1 | -9.1% | ? | -4.8% | -10.0 | -0.9 | -0.7%
COCCN(Cc1ccccc1)C(=O)c1cccc(S(=O)(=O)N2CCN(Cc3ccccc3)CC2)c1 | nt | nt | nt | nt | nt | 88.0%
Cc1ccc(NC(=O)CCOc2ccccc2C)cc1F | 16.8% | 0.0% | -2.9% | 38.0 | 29.7* | 17.2%
Cc1ccccc1NC(=O)Nc1nnc(Cc2ccc([N+](=O)[O-])cc2)s1 | -6.2% | 0.0% | -17.4% | -13.4 | -2.3 | -18.9%

Source: PubChem
